# In PubChem BioAssay:
# Activity calls are given as the source filed them.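 Rule for the calls, unless noted: active = visual image review flags a hit and inhibition of aggregation exceeds 20%; inconclusive = visual hit but inhibition at or below 20%; inactive = no hit on visual image review.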
# Experiments:
# [1] = inhibitors of TNFa-induced NFkB p65 translocation, primary screen, imaging, HUVEC, MLSMR starter and 10KST1 sets (AID 438;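 active = inhibition above 20% together with a positive visual image hit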;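 note: compound added about 3h40 before a 20 min TNFalpha stimulation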;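 for inhibition: signal is the nuclear over cytoplasmic p65 intensity ratio per well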); settings: HUVEC TNFa-induced p65 nuclear translocation; cell count: measured here: nuclei count (cytotoxicity indicator), at 2.08 µM; inhibition: at 2 µM, stronger effect = higher value, 0% TNFa-plus-vehicle, 100% no-TNFa wells
# [2] = inhibitors of mutant huntingtin aggregation, primary screen, imaging, exon1htt(103Q)mCFP cells, high-content imaging (AID 483); settings: exon1htt(103Q)mCFP cell line, aggregate imaging, at 2 µM; inhibition of aggregation: stronger effect = higher value; nuclei count: measured here: cell count, toxicity;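 note: compound exposure lasted 3 days before fixation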;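 for nuclei count: percent of the per-plate median nuclei count of sample wells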
# [3] = inhibitors of E-selectin induction by TNFa, primary screen, imaging, HUVEC, immunofluorescence, MLSMR starter and 10KST1 sets (AID 487;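 active = visually confirmed hit in the image check and inhibition above 20%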;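 for inhibition: signal is fraction of cell area covered by stained E-selectin grains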;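 for nuclei count: 100% = median nuclei count of all wells on the same plate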); settings: HUVEC TNFalpha-induced E-selectin immunofluorescence imaging, at 2 µM; inhibition: stronger effect = higher value; nuclei count: measured here: cell number, toxicity
# [4] = molecular target: Voltage-gated potassium channel subunit beta-2 (Rattus norvegicus) (UniProt P62483); experiment: KvBeta enzyme negative modulators, primary screen, biochemical, NADPH fluorescence (AID 622;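 active = fluorescence slope higher than the sample average by over 3 SD, cut at about -0.22 in these data, passing the limit was not always enough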;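 note: slope of raw intensity against log time taken from 70 to 1610 s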); settings: recombinant KvBeta, 4-cyanobenzaldehyde reduction, at 10 µM, stronger effect = higher value
# [5] = molecular target: Voltage-gated potassium channel subunit beta-2 (Rattus norvegicus) (UniProt P62483); experiment: KvBeta positive modulators, primary screen, biochemical, NADPH fluorescence (AID 623;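 active = NADPH fluorescence slope more negative than the mean of all samples by about 3 SD, 99.7% confidence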;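 note: fluorescence intensity change per second fitted from 20 to 320 s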); settings: Recombinant KvBeta, NADPH fluorescence decrease slope, 10 min; at 10 µM; stronger effect = lower value
# [6] = molecular target: Alpha-2C adrenergic receptor (Homo sapiens) (UniProt P18825); experiment: modulators of alpha2C/GIRK thallium flux, primary screen, cell-based, HEK293 alpha2C/GIRK1/2 (AID 624;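 active = fluorescence slope after compound addition differing from the mean of all screened samples at 99.7% confidence, in either direction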;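 note: slope of fluorescence ratio to pre-addition baseline per second over 15 to 24 s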); settings: thallium flux BTC fluorescence, at 10 µM, actives lie on both sides
# [7] = inhibitors of Sendai virus-induced IRF3 signaling, primary screen, TLR/RLR signaling modifier project, cell-based, Sendai virus stimulus, luciferase, 10K MLSCN set (AID 602276;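 active = inhibition at or above 50% at 10 µM; inactive = inhibition below 50%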;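 note: firefly luciferase from ISG56 promoter only with Renilla not read in this screen; 0% = Sendai virus plus DMSO and 100% = medium plus DMSO without virus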); settings: HEK293 RL24 IRF3 luciferase reporter, at 10 µM, stronger effect = higher value
# [8] = inhibitors of poly I:C-induced TLR3 signaling, primary screen, cell-based, poly I:C stimulus, luciferase, 10K MLSCN set (AID 602277;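 active = inhibition of the reporter signal at or above 50%; inactive = inhibition below 50%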); settings: HEK293-TLR3 RL24 IRF3 luciferase reporter, at 10 µM, stronger effect = higher value
# Sequence of Voltage-gated potassium channel subunit beta-2 (Rattus norvegicus) (P62483 whole entry, looked up): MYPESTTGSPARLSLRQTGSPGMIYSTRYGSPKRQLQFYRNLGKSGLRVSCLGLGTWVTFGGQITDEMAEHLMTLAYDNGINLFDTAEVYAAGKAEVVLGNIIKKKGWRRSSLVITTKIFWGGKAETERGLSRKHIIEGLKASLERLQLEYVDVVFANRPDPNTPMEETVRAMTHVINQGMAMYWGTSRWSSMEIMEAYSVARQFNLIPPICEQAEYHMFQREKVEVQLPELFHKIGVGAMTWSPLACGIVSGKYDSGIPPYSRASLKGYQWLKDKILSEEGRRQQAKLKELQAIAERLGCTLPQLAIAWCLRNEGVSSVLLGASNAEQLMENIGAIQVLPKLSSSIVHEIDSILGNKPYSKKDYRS
# Sequence of Alpha-2C adrenergic receptor (Homo sapiens) (P18825 whole entry, looked up): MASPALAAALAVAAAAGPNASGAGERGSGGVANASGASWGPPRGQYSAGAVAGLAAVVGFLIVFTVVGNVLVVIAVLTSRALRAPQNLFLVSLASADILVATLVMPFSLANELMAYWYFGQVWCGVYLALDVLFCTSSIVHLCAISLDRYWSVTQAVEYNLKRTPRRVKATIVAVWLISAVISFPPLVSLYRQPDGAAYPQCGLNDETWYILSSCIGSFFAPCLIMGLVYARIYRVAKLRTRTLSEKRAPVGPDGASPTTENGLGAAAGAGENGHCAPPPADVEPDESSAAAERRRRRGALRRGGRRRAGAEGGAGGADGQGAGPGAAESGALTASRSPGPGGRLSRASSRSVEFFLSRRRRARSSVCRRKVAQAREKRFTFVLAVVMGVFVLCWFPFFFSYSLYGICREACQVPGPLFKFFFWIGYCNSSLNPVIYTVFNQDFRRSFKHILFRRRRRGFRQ
Compound,cell count [1],inhibition [1],inhibition of aggregation [2],nuclei count [2],inhibition [3],nuclei count [3],fluorescence slope [4],NADPH fluorescence slope [5],slope [6],inhibition [7],inhibition [8]
CCCCn1c(CNC(=O)CCC)nc2ccccc21,635,3.9% (inactive),-10.7% (inactive),124%,-30.1% (inactive),116%,-0.565 (inactive),-4.3e-05 (inactive),0.00641 (inactive),5.22% (inactive),31.7% (inactive)
Cc1ccc(-c2nc(=S)c3c(n2Cc2ccco2)CCCC3)cc1,320,1% (inactive),-7.2% (inactive),77.9%,-22.3% (inactive),85.5%,-0.485 (inactive),-0.00017 (inactive),0.00678 (inactive),16% (inactive),27.9% (inactive)
CCOC(=O)c1cc2c(=O)n3ccccc3nc2n(Cc2ccccc2)c1=N,913,11.3% (inactive),19.9% (inactive),102%,-109% (inactive),117%,-0.364 (inactive),-2.8e-05 (inactive),0.00332 (inactive),6.32% (inactive),33.2% (inactive)
COc1ccc(NC(=O)C(C)NS(=O)(=O)c2ccccc2)cc1Cl (centres undefined),315,-15.9% (inactive),2.6% (inactive),116%,-51.4% (inactive),65%,-0.369 (inactive),7.6e-06 (inactive),0.00596 (inactive),8.06% (inactive),17.6% (inactive)
CC1(C)CC(=O)C(C(=O)CCCCC(=O)C2C(=O)CC(C)(C)CC2=O)C(=O)C1,269,3.6% (inactive),18% (inactive),100%,19% (inactive),80%,-0.415 (inactive),1.6e-05 (inactive),0.00351 (inactive),-6.03% (inactive),-20.4% (inactive)
O=C(c1ccco1)N1CCN(CCCCN2C(=O)c3ccccc3C2=O)CC1,265,26.7% (inactive),16% (inactive),89.1%,5.7% (inactive),95.4%,-0.593 (inactive),4.7e-06 (inactive),0.00572 (inactive),15.1% (inactive),36.3% (inactive)
COCCn1nnnc1C(c1cccs1)N1CCN(c2cc(C)ccc2C)CC1 (centres undefined),203,11.4% (inactive),-9% (inactive),84.8%,-2.6% (inactive),96.9%,-0.618 (inactive),2e-05 (inactive),0.00567 (inactive),11.1% (inactive),16.2% (inactive)
CCCC(=O)NCCc1cc2c(C)ccc(C)c2[nH]c1=O,592,-4.8% (inactive),-1.1% (inactive),114%,-9% (inactive),117%,-0.557 (inactive),-2.9e-05 (inactive),0.00601 (inactive),9% (inactive),10.9% (inactive)
Cc1ccc2cc(CN(Cc3ccc4c(c3)OCO4)Cc3nnnn3Cc3ccco3)c(=O)[nH]c2c1C,338,0.9% (inactive),29.2% (inactive),49%,-79.9% (inactive),109%,-0.389 (inactive),4.5e-05 (inactive),0.00797 (inactive),39.3% (inactive),79.5% (active)
CC(=O)C1=C(C)NC(C)=C(C(C)=O)C1c1cccs1,466,3.5% (inactive),-5.6% (inactive),103%,28.1% (inactive),108%,-0.369 (inactive),2.7e-05 (inactive),0.00356 (inactive),1.28% (inactive),39.4% (inactive)
Cc1cccc(N2CCN(C(=O)c3cc4ccccc4oc3=O)CC2)c1C,712,-2.8% (inactive),-28.9% (inactive),93.7%,-22.9% (inactive),117%,-0.565 (inactive),-2.1e-05 (inactive),0.00624 (inactive),-10.3% (inactive),-10.8% (inactive)
O=C(c1ccncc1)N1CCN(C(=O)c2cccs2)CC1,454,-3.3% (inactive),1.6% (inactive),110%,0.5% (inactive),106%,-0.459 (inactive),-3e-05 (inactive),0.00631 (inactive),12.1% (inactive),14.2% (inactive)
O=C(Cn1nnc(-c2ccccc2)n1)Nc1ccccc1N1CCOCC1,584,3% (inactive),5.4% (inactive),63.9%,-16% (inactive),107%,-0.602 (inactive),2.3e-05 (inactive),0.0042 (inactive),14.7% (inactive),14.8% (inactive)
CC1NC(=O)NC1CCCCCC(=O)NCCc1ccccc1 (centres undefined),391,7.3% (inactive),7.5% (inactive),110%,-86.2% (inactive),113%,-0.441 (inactive),-1.4e-05 (inactive),0.006 (inactive),5.75% (inactive),15.3% (inactive)
